# This is one part of a sample in which the strongest signals are shown more often than they occur.
# Legend:
# Assay in all cases: glycan array binding signal (z-score within array); higher = stronger binding
# Conditions in all cases: glycan notation: IUPAC condensed, linker removed
# [1] = target: Fuc(a1-2)Gal(b1-3)GalNAc(b1-3)Gal(a1-4)Gal(b1-4)Glc
# Method in brief: (§1)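 From the Consortium for Functional Glycomics database, 3228 arrays were curated, keeping only those whose protein sequence was available. Binding is given as a within-array Z-score averaged across arrays sharing a protein sequence and across linkers. Negative Z-scores can be read as non-binding.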
# [2] = target: Fuc(a1-2)Gal(b1-3)GlcNAc(b1-3)Gal(b1-4)Glc
# Method in brief: as §1
# [3] = target: Fuc(a1-2)Gal(b1-3)GlcNAc(b1-3)GalNAc
# Method in brief: as §1
# [4] = target: Fuc(a1-2)Gal(b1-3)[Fuc(a1-4)]GlcNAc(b1-3)[Fuc(a1-3)[Gal(b1-4)]GlcNAc(b1-6)]Gal(b1-4)Glc
# Method in brief: as §1
# Fuc(a1-2)Gal(b1-4)Glc = target: Fuc(a1-2)Gal(b1-4)Glc
# Method in brief: as §1
# Fuc(a1-2)Gal(b1-4)Glc6S = target: Fuc(a1-2)Gal(b1-4)Glc6S
# Method in brief: as §1
# [5] = target: Fuc(a1-2)Gal(b1-4)GlcNAc(b1-3)Gal(b1-4)GlcNAc
# Method in brief: as §1
# [6] = target: Fuc(a1-2)Gal(b1-4)GlcNAc(b1-3)Gal(b1-4)GlcNAc(b1-3)Gal(b1-4)GlcNAc
# Method in brief: as §1
# [7] = target: Fuc(a1-2)Gal(b1-4)[Fuc(a1-3)]GlcNAc
# Method in brief: as §1
# [8] = target: Fuc(a1-2)Gal(b1-4)[Fuc(a1-3)]GlcNAc(b1-2)Man(a1-3)[Fuc(a1-2)Gal(b1-4)[Fuc(a1-3)]GlcNAc(b1-2)Man(a1-6)]Man(b1-4)GlcNAc(b1-4)[Fuc(a1-6)]GlcNAc
# Method in brief: as §1
# [9] = target: Fuc(a1-2)Gal(b1-4)[Fuc(a1-3)]GlcNAc(b1-2)[Fuc(a1-2)Gal(b1-4)[Fuc(a1-3)]GlcNAc(b1-4)]Man(a1-3)[Fuc(a1-2)Gal(b1-4)[Fuc(a1-3)]GlcNAc(b1-2)Man(a1-6)]Man(b1-4)GlcNAc(b1-4)GlcNAc
# Method in brief: as §1
# [10] = target: Fuc(a1-2)Gal(b1-4)[Fuc(a1-3)]GlcNAc(b1-3)Gal(b1-4)[Fuc(a1-3)]GlcNAc
# Method in brief: as §1
# [11] = target: Fuc(a1-2)Gal(b1-4)[Fuc(a1-3)]GlcNAc(b1-3)Gal(b1-4)[Fuc(a1-3)]GlcNAc(b1-3)Gal(b1-4)[Fuc(a1-3)]GlcNAc
# Method in brief: as §1
# [12] = target: Fuc(a1-2)[Gal(a1-3)]Gal(b1-3)GlcNAc
# Method in brief: as §1
# [13] = target: Fuc(a1-2)[Gal(a1-3)]Gal(b1-3)GlcNAc(b1-2)Man(a1-3)[Fuc(a1-2)[Gal(a1-3)]Gal(b1-3)GlcNAc(b1-2)Man(a1-6)]Man(b1-4)GlcNAc(b1-4)[Fuc(a1-6)]GlcNAc
# Method in brief: as §1
# [14] = target: Fuc(a1-2)[Gal(a1-3)]Gal(b1-4)GlcNAc(b1-2)Man
# Method in brief: as §1
# [15] = target: Fuc(a1-2)[GalNAc(a1-3)]Gal(b1-3)GalNAc(a1-3)[Fuc(a1-2)]Gal(b1-4)GlcNAc
# Method in brief: as §1
# [16] = target: Fuc(a1-2)[GalNAc(a1-4)]Gal(b1-4)GlcNAc
# Method in brief: as §1
# [17] = target: Fuc(a1-3)[Gal(b1-4)]GlcNAc
# Method in brief: as §1
# [18] = target: Fuc(a1-3)[Gal(b1-4)]GlcNAc(b1-3)Gal(b1-4)[Fuc(a1-3)]GlcNAc(b1-3)Gal(b1-4)[Fuc(a1-3)]GlcNAc
# Method in brief: as §1
# Gal(a1-3)Gal = target: Gal(a1-3)Gal
# Method in brief: as §1
# Gal(b1-2)Gal = target: Gal(b1-2)Gal
# Method in brief: as §1
# [19] = target: Gal(b1-3)GlcNAc(a1-6)Gal(b1-4)GlcNAc
# Method in brief: as §1
# [20] = target: Gal(b1-3)GlcNAc(b1-2)Man(a1-3)[GlcNAc(b1-4)][Gal(b1-3)GlcNAc(b1-2)Man(a1-6)]Man(b1-4)GlcNAc(b1-4)GlcNAc
# Method in brief: as §1
# [21] = target: Gal(b1-3)GlcNAc(b1-3)Gal(b1-4)GlcNAc
# Method in brief: as §1
# [22] = target: Gal(b1-3)GlcNAc(b1-3)Gal(b1-4)[Fuc(a1-3)]GlcNAc(b1-6)[Gal(b1-3)GlcNAc(b1-3)]Gal(b1-4)Glc
# Method in brief: as §1
# Gal(b1-3)GlcNAc6S = target: Gal(b1-3)GlcNAc6S
# Method in brief: as §1
# [23] = target: Gal(b1-3)[Fuc(a1-4)]GlcNAc(b1-3)Gal(b1-3)[Fuc(a1-4)]GlcNAc
# Method in brief: as §1
# [24] = target: Gal(b1-3)[Fuc(a1-4)]GlcNAc(b1-3)Gal(b1-4)[Fuc(a1-3)]GlcNAc
# Method in brief: as §1
# Gal(b1-4)GlcNAc = target: Gal(b1-4)GlcNAc
# Method in brief: as §1
# [25] = target: Gal(b1-4)GlcNAc(b1-2)[Gal(b1-4)GlcNAc(b1-4)]Man(a1-3)[Gal(b1-4)GlcNAc(b1-2)Man(a1-6)]Man(b1-4)GlcNAc(b1-4)GlcNAc
# Method in brief: as §1
# [26] = target: Gal(b1-4)GlcNAc(b1-2)[Gal(b1-4)GlcNAc(b1-6)]Man(a1-6)[GlcNAc(b1-4)][Gal(b1-4)GlcNAc(b1-2)Man(a1-3)]Man(b1-4)GlcNAc(b1-4)GlcNAc
# Method in brief: as §1
# [27] = target: Gal(b1-4)GlcNAc(b1-3)Gal(b1-4)GlcNAc(b1-6)[Gal(b1-3)]GalNAc
# Method in brief: as §1
# [28] = target: Gal(b1-4)GlcNAc(b1-3)[GlcNAc(b1-6)]Gal(b1-4)GlcNAc
# Method in brief: as §1
# [29] = target: Gal3S(b1-3)[Fuc(a1-4)]GlcNAc
# Method in brief: as §1
# Gal6S(b1-4)Glc6S = target: Gal6S(b1-4)Glc6S
# Method in brief: as §1
# GalNAc(b1-6)GalNAc = target: GalNAc(b1-6)GalNAc
# Method in brief: as §1
# Glc(a1-6)Glc(a1-6)Glc = target: Glc(a1-6)Glc(a1-6)Glc
# Method in brief: as §1
# [30] = target: GlcNAc(b1-2)[GlcNAc(b1-4)]Man(a1-3)[GlcNAc(b1-4)][GlcNAc(b1-2)Man(a1-6)]Man(b1-4)GlcNAc(b1-4)GlcNAc
# Method in brief: as §1
# [31] = target: GlcNAc(b1-3)Gal(b1-3)GalNAc
# Method in brief: as §1
# [32] = target: GlcNAc(b1-3)Gal(b1-4)GlcNAc(b1-3)Gal(b1-4)GlcNAc(b1-3)Gal(b1-4)GlcNAc(b1-3)Gal(b1-4)GlcNAc(b1-2)[GlcNAc(b1-3)Gal(b1-4)GlcNAc(b1-3)Gal(b1-4)GlcNAc(b1-3)Gal(b1-4)GlcNAc(b1-3)Gal(b1-4)GlcNAc(b1-6)]Man(a1-6)[GlcNAc(b1-3)Gal(b1-4)GlcNAc(b1-3)Gal(b1-4)GlcNAc(b1-3)Gal(b1-4)GlcNAc(b1-3)Gal(b1-4)GlcNAc(b1-2)Man(a1-3)]Man(b1-4)GlcNAc(b1-4)[Fuc(a1-6)]GlcNAc
# Method in brief: as §1
# Man(a1-6)Man = target: Man(a1-6)Man
# Method in brief: as §1
# [33] = target: Neu5Ac(a2-3)Gal(b1-4)GlcNAc(b1-3)Gal(b1-4)GlcNAc
# Method in brief: as §1
# [34] = target: Neu5Ac(a2-3)Gal(b1-4)GlcNAc(b1-3)Gal(b1-4)GlcNAc(b1-6)[Gal(b1-3)]GalNAc
# Method in brief: as §1
# [35] = target: Neu5Ac(a2-3)Gal(b1-4)GlcNAc(b1-6)[Gal(b1-3)]GalNAc
# Method in brief: as §1
# [36] = target: Neu5Ac(a2-3)[GalNAc(b1-4)]Gal(b1-4)GlcNAc(b1-3)GalNAc
# Method in brief: as §1
# [37] = target: Neu5Ac(a2-6)Gal(b1-4)GlcNAc(b1-2)Man(a1-3)[Neu5Ac(a2-3)Gal(b1-4)GlcNAc(b1-2)Man(a1-6)]Man(b1-4)GlcNAc(b1-4)GlcNAc
# Method in brief: as §1
# [38] = target: Neu5Ac(a2-6)Gal(b1-4)GlcNAc(b1-2)Man(a1-6)[Man(a1-3)]Man(b1-4)GlcNAc(b1-4)GlcNAc
# Method in brief: as §1
# [39] = target: Neu5Ac(a2-6)GalNAc(b1-4)GlcNAc
# Method in brief: as §1
# [40] = target: Neu5Ac(a2-8)Neu5Ac(a2-8)Neu5Ac(a2-3)[GalNAc(b1-4)]Gal(b1-4)Glc
# Method in brief: as §1
# Neu5Gc(a2-3)Gal(b1-4)Glc = target: Neu5Gc(a2-3)Gal(b1-4)Glc
# Method in brief: as §1
# [41] = target: Neu5Gc(a2-8)Neu5Gc(a2-3)Gal(b1-4)GlcNAc(b1-3)Gal(b1-4)GlcNAc
# Method in brief: as §1
binder,measurement,setting,value
LecB LY19 (Pseudomonas aeruginosa) (protein) MATQGVFTLPANTQFGVTAFANSAGTQTVNVQVNNETVATFTGQSTNNGIIGSKVLNSGGGGKVQILVSVNGRSSDLVSAQVILANELNFALVGSEDSTDNDYNDAVVVINWPLG,glycan array binding signal (z-score),[1],1.77
same,glycan array binding signal (z-score),[2],1.85
same,glycan array binding signal (z-score),[3],1.49
same,glycan array binding signal (z-score),[4],1.32
same,glycan array binding signal (z-score),Fuc(a1-2)Gal(b1-4)Glc,1.5
same,glycan array binding signal (z-score),Fuc(a1-2)Gal(b1-4)Glc6S,1.37
same,glycan array binding signal (z-score),[5],3.29
same,glycan array binding signal (z-score),[6],3.69
same,glycan array binding signal (z-score),[7],2.54
same,glycan array binding signal (z-score),[8],5.32
same,glycan array binding signal (z-score),[9],0.085
same,glycan array binding signal (z-score),[10],5.07
same,glycan array binding signal (z-score),[11],3.27
same,glycan array binding signal (z-score),[12],-0.452
same,glycan array binding signal (z-score),[13],0.089
same,glycan array binding signal (z-score),[14],9.41
same,glycan array binding signal (z-score),[15],-0.497
same,glycan array binding signal (z-score),[16],2.12
same,glycan array binding signal (z-score),[17],1.65
same,glycan array binding signal (z-score),[18],2.77
same,glycan array binding signal (z-score),Gal(a1-3)Gal,-0.538
same,glycan array binding signal (z-score),Gal(b1-2)Gal,-0.514
same,glycan array binding signal (z-score),[19],-0.55
same,glycan array binding signal (z-score),[20],-0.306
same,glycan array binding signal (z-score),[21],-0.553
same,glycan array binding signal (z-score),[22],0.2
same,glycan array binding signal (z-score),Gal(b1-3)GlcNAc6S,-0.533
same,glycan array binding signal (z-score),[23],3.35
same,glycan array binding signal (z-score),[24],4.05
same,glycan array binding signal (z-score),Gal(b1-4)GlcNAc,-0.551
same,glycan array binding signal (z-score),[25],-0.3
same,glycan array binding signal (z-score),[26],-0.542
same,glycan array binding signal (z-score),[27],-0.545
same,glycan array binding signal (z-score),[28],0.575
same,glycan array binding signal (z-score),[29],3.07
same,glycan array binding signal (z-score),Gal6S(b1-4)Glc6S,-0.533
same,glycan array binding signal (z-score),GalNAc(b1-6)GalNAc,-0.559
same,glycan array binding signal (z-score),Glc(a1-6)Glc(a1-6)Glc,-0.491
same,glycan array binding signal (z-score),[30],-0.556
same,glycan array binding signal (z-score),[31],-0.542
same,glycan array binding signal (z-score),[32],0.196
same,glycan array binding signal (z-score),Man(a1-6)Man,-0.329
same,glycan array binding signal (z-score),[33],-0.547
same,glycan array binding signal (z-score),[34],-0.554
same,glycan array binding signal (z-score),[35],-0.147
same,glycan array binding signal (z-score),[36],-0.553
same,glycan array binding signal (z-score),[37],-0.539
same,glycan array binding signal (z-score),[38],0.735
same,glycan array binding signal (z-score),[39],-0.55
same,glycan array binding signal (z-score),[40],-0.546
same,glycan array binding signal (z-score),Neu5Gc(a2-3)Gal(b1-4)Glc,-0.511
same,glycan array binding signal (z-score),[41],-0.556
